# In the library only some 6.5% were active in any assay of this set; here they are far more common.
# LASV entry inh = blocks Lassa virus binding to or entry into cells. Lassa virus pseudotype entry inhibition, cell reporter. Potency, µM (highest dose often 37.9 µM), without a hit: at the top dose activity change, negative = inhibition, most hits filed as inhibitors. 1.2% of 300,000 active. AID 540256; calls by dose curve; tested in HEK293 cells; also: potency is read from the fitted curve at half-maximal effect; nearly all actives have a fitted effect of over 50% in size
# Vaccinia Venus = inhibitors of vaccinia virus (Venus reporter); 0.46% of 330,000 active; Vaccinia virus Venus reporter expression, fluorescence; Potency, µM (series often up to 36.5 µM), inactives show at the top dose activity change, negative = inhibition, hits mostly inhibitors; AID 720580; calls by dose curve; tested in A549 cells; also: potency is read from the fitted curve at half-maximal effect; nearly all actives have a fitted effect of over 30% in size
# HCMV inh = human cytomegalovirus inhibition | activity change, negative = inhibition, % at 57.5 µM | HFF cells, HCMV-luciferase reporter, 72 h; active compounds read low | 4.5% of 410,000 active; in the data active = activity change below about -60%; inconclusive = no clear call, values can overlap the other calls; inactive = above about -39%
#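 Screen run at 2 compound doses on HFFs infected with reporter HCMV, MOI 1 PFU/cell. Luciferase activity from cell lysates at 72 h post infection gave inhibition relative to buffer-only and Salinomycin wells.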
# Marburg entry inh = Marburg virus entry inhibition; Potency, µM (top dose mostly 37.8 µM), without a hit: at the top dose activity change, negative = inhibition, usual class: inhibitors; Marburg virus pseudotyped entry inhibition, cell reporter; 1.8% of 300,000 active; calls by dose curve; tested in HEK293 cells; also: potency is read from the fitted curve at half-maximal effect
# Vaccinia mCherry = inhibitors of vaccinia virus infection (mCherry reporter signal); 0.63% of 310,000 active; Vaccinia virus mCherry reporter infection, fluorescence; Potency, µM (top dose mostly 36.5 µM), for inactives: top-dose activity change, negative = inhibition, usual class: inhibitors; AID 720579; calls by dose curve; tested in A549 cells; also: potency is read from the fitted curve at half-maximal effect; nearly all actives have a fitted effect of over 35% in size
# FMDV inh = antivirals against foot and mouth disease virus. AID 1159524. Potency, µM (titrated, usually from 57.9 µM), for inactives: top-dose activity change, negative = inhibition, usual class: inhibitors. 1.2% of 410,000 active. FMDV antiviral cell-based qHTS; calls by dose curve; tested in HEK293T cells; also: read-out not given here; potency is read from the fitted curve at half-maximal effect; nearly all actives have a fitted effect of over 45% in size
# Numbers without * were called inactive; i = inactive; ? = inconclusive; . = no result given; + = active, no number; [ ] = remark or other dose. % is scaled to controls: 0 for no effect and ±100 for the full control effect.
SMILES,LASV entry inh,Vaccinia Venus,HCMV inh,Marburg entry inh,Vaccinia mCherry,FMDV inh
CCCN(CCC)CCCNC(=S)Nc1ccc2nc(N3CCCC3)cc(C)c2c1,.,.,-81*,.,.,-13%
Cc1ccc(C2CC(c3ccccc3)=NN2C(=S)Nc2ccccc2)o1 (centres undefined),4µM*,?,-4,?,.,-16%
O=C(N/N=C/c1c(O)ccc2ccccc12)c1ccc(CO)nc1,?,-20%,-99*,11µM*,?,-11%
Cn1ncc(Cl)c1C(=O)N/N=C/c1cc2c(cc1[N+](=O)[O-])OCO2,1%,.,-9,-25%,.,0%
CN1CCN(C(=O)c2ccc(Oc3ccc([N+](=O)[O-])cc3)cc2)CC1,-8%,1%,26,12%[46.1 µM],0%,-29%
CN(C)c1ccc(N2C(=O)CSC2=S)cc1,-2%,321%,?,21%,241%,-23%
Cc1ccc(-c2c[n+](Cc3ccc(Cl)c(Cl)c3)c3n2CCC3)cc1,?,-23%,-99*,?,-23%,-22%
CN(C)c1ccc(C=c2c3ccccc3n3c2c2ccccc2[n+]3C)cc1,7.1µM*,?,-98*,?,?,25µM*
Cc1ccc2nc(/N=C(\N)NC(=O)NC3CCCCC3)nc(C)c2c1,?,?,-65*,5.6µM*,?,?
CC1CN(C(=O)c2ccccc2Nc2ccc(SC(F)F)cc2)CC(C)O1 (centres undefined),1%,-4%,?,?,-17%,5%
C[C@@H]1C=CCCO[C@]12C(=O)Nc1ccc(O)cc12,.,.,.,10%[14.2 µM],.,.
COc1cccc(-c2ccnc(-n3ncc(C(=O)N(C)CCc4ccccn4)c3C)n2)c1,.,-9%,.,.,-12%,6%
c1nnnn1C12CC3CC(CC(C3)C1)C2,-1%,-11%,-64*,17%,.,-20%
COC(=O)/C(C)=C\CC12OC(C)(C)C3CC(C=C4C(=O)c5c(OC)c6c(c(CC=C(C)C)c5OC431)OC(C)(CCC=C(C)C)C=C6)C2=O (centres undefined),.,?,.,.,13µM*,32µM*
Cc1cccc(C)c1NC(=O)CSc1nc(-c2cccs2)cc(C(F)(F)F)n1,2%[46.1 µM],11%,?,10%[46.1 µM],2%,-9%
Cc1ccc(CNC(=O)COC(=O)CN2C(=O)C3CC=CCC3C2=O)cc1 (centres undefined),.,.,-13,.,.,-4%
COc1cc(NC(=O)Cc2ccccc2)ccc1NC(=O)c1ccco1,0%,.,-9,25%,.,69%
Cc1ccc(NC(=O)CSc2ccc(-c3ccccn3)nn2)cc1,?,?,65,-29%[46.1 µM],?,1%
COc1ccc2ccccc2c1CNCc1ccc(C)cc1,-6%[46.1 µM],0%,4,10µM*,-9%,-22%
CN(NC(=O)c1ccc(Cl)cc1)c1nc(-c2ccccc2)nnc1C(F)(F)F,-16%,-12%,-105*,?,-8%,32µM*
CC(C)C(N)c1csc(NC(=O)Nc2cccc(C(F)(F)F)c2)n1 (centres undefined),.,-24%,3,.,-8%,-12%
COc1ccccc1NS(=O)(=O)c1cc(C(=O)N2CC(C)CC(C)C2)ccc1C (centres undefined),18%,.,10,8.2µM*,.,-9%
COc1ccc(CN2CCOc3ccc(CN4CCC(O)(c5cccnc5)CC4)cc3C2)c(C)c1C,.,-19%,.,.,-26%,-24%
CCCN1CNc2c(c(=O)[nH]c(=S)n2CCc2ccc(OCC)c(OCC)c2)C1,.,-20%,.,.,i,.
Cc1ccccc1N1CCN(C2CCCN(C(=O)c3cn4cccc(C)c4n3)C2)CC1 (centres undefined),.,.,-32,.,.,45µM*
COc1ccc([N+](=O)[O-])cc1/C=N/NC(=O)Cc1ccccc1,.,.,?,.,.,-10%
C=CCN1C(=O)C2CCCCC2n2nnc(C(=O)OCC)c21 (centres undefined),.,.,.,11%,.,.
CCOc1ccc(C(=O)Nc2ccc3nc(SCCOc4ccccc4)sc3c2)cc1,-8%[46.1 µM],?,6,8%[46.1 µM],?,?
O=S(=O)(c1ccc(Cl)c(Cl)c1)c1snnc1-c1ccccc1,7.1µM*,?,.,5µM*,.,?
COc1ccc(NC(=O)c2[nH]c(C)c(C(C)=O)c2C)cc1S(=O)(=O)N1CCOCC1,0%,-7%,161,8%,-12%,-17%

# Screening results as filed in PubChem.
